Sampled rows, rich in hits. Any-hit rate of the full collection: about 4.3%.
NR3A LBD binder – NR3A (human) ligand-binding domain modulation. 2.5% of 340,000 active. Tm shift relative to glycine control, % at 25 µM. NR3A LBD differential scanning fluorimetry, Tm shift; 0% = protein alone, 100% = glycine-bound protein. AID 1259313;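 active = melting temperature shift of at least 10% of the positive control shift, at one fixed dose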
rCAG binder – molecules binding r(CAG) RNA repeats; r(CAG) RNA repeat, TO-PRO-1 dye displacement fluorescence; inhibition, % at 3 µM; 1.3% of 370,000 active;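 active = inhibition above the plate cutoff, the mean of all test compounds on that plate plus 3 SD, cut at about 35% in these data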;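 also: 0% = DMSO alone and 100% = 100 µM mitoxantrone as full dye displacement; higher means more dye released from RNA so lower well fluorescence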
FAS-TE inh – inhibitors of human fatty acid synthase thioesterase domain. AID 602261. 0.67% of 360,000 active. recombinant FAS-TE, OMFH fluorogenic substrate, fluorescence endpoint. P49327. inhibition, % at 15 µM;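 active = compounds whose normalised, plate-corrected inhibition of enzyme fluorescence in the single-dose primary screen is 50% or more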;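 also: 0% = DMSO with enzyme and 100% = substrate without enzyme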
NadD inh – NadD (S. aureus) enzyme inhibition; AID 602399; 0.78% of 360,000 active; purified NadD enzyme, colorimetric absorbance read-out; inhibition, % at 20 µM; in the data active = inhibition above about 26%
The depositor's hits bear a star; ! = a repeat was not active.

How did COc1cc(N2C[C@@]3(O)CC[C@@H](O)[C@@H](OC)[C@@H]3[C@@](C)(O)[C@@H]2CC=C(C)C)cc(OC)c1OC do in these assays?
rCAG binder: -2

Results for Cc1ccc(NC(=O)Nc2ccc(F)cc2)cc1Cl ?
NR3A LBD binder: 28*; rCAG binder: 4; FAS-TE inh: 3; NadD inh: -2

What do the screens show for `O=C(Nc1cccc2ccccc12)N1CCOCC1`?
NR3A LBD binder: 17*; rCAG binder: 2; FAS-TE inh: -6; NadD inh: -2

How did COc1ccc(OC)c(S(=O)(=O)N(CC(=O)NC2CCC(C)CC2)c2cc(C)cc(C)c2)c1 (stereo unspecified) do in these assays?
rCAG binder: 3

How did O=C(Nc1ccc(C(=O)O)cc1)Nc1cccc([N+](=O)[O-])c1 do in these assays?
NR3A LBD binder: 1; rCAG binder: 0; FAS-TE inh: -6; NadD inh: -3

What do the screens show for `COc1cc(/C=C(\C#N)c2nc3ccccc3[nH]2)cc(Br)c1OCc1ccccc1`?
NR3A LBD binder: 17*; rCAG binder: 12; FAS-TE inh: 15; NadD inh: 20

Results for COc1ccc2c(c1)CN1C(=O)N(Cc3ccccc3)S(=O)(=O)CC21 (stereo unspecified) ?
rCAG binder: 3

Results for O=C(Nc1nc(-c2cccs2)cs1)c1ccc(Cl)s1 ?
NR3A LBD binder: 28*; rCAG binder: 9; FAS-TE inh: 28; NadD inh: 2

How did CC1CCCCN1Cc1c(O)ccc2c(=O)c(-c3ccc(Cl)cc3)coc12 (stereo unspecified) do in these assays?
NR3A LBD binder: -3; rCAG binder: 6; FAS-TE inh: -3; NadD inh: 4

What do the screens show for `CCOC(=O)N1CCN(C(=O)C[C@H]2C[C@@]3(C(=O)OC)C(=C[C@H](C(C)C)O[C@@H]3C3CC3)N(Cc3ccco3)C2=O)CC1`?
rCAG binder: 1

What do the screens show for `CCCN(CC1CC1)C(=O)CNc1nnnn1-c1ccccc1`?
rCAG binder: 3

What do the screens show for `Cc1cc(C)nc(/N=c2/ssnc2Cl)c1`?
NR3A LBD binder: 1; rCAG binder: 0; FAS-TE inh: -3; NadD inh: 9

What do the screens show for `NNC(=O)c1ccc(Cn2cc(Cl)cn2)cc1`?
NR3A LBD binder: -1; rCAG binder: -2; FAS-TE inh: -10; NadD inh: -2

Results for CCOCCCn1c(=NC(=O)c2cccnc2)c(C(=O)OCC)cc2c(=O)n3ccccc3nc21 ?
NR3A LBD binder: 14*!; rCAG binder: 2; FAS-TE inh: 32; NadD inh: 1

What do the screens show for `O=C(c1ccc(OC2CCN(Cc3ccccc3C(F)(F)F)CC2)cc1)N1CCCCC1`?
NR3A LBD binder: 19*; rCAG binder: -10; FAS-TE inh: 21; NadD inh: 0

Results for Nc1ccccc1-c1nc2ccccc2s1 ?
NR3A LBD binder: -19; rCAG binder: 8; FAS-TE inh: 19; NadD inh: -4

Results for Cc1ccc(C(C(=O)NC2CCCC2)N(C(=O)Cc2cccs2)c2ccc3c(c2)OCCO3)cc1 (stereo unspecified) ?
NR3A LBD binder: -1; rCAG binder: 2; FAS-TE inh: 61*; NadD inh: -6

What do the screens show for `O=C1C(Cl)=C(N2CCCCC2)C(=O)C(Cl)=C1c1cnc(N2CCCCC2)s1`?
NR3A LBD binder: -52; FAS-TE inh: 78*; NadD inh: 33*

How did O=C(Cc1nnc(NC(=O)Nc2ccccc2)s1)NCc1ccccc1 do in these assays?
NR3A LBD binder: -2; rCAG binder: 25; FAS-TE inh: -8; NadD inh: 3

Results for CC(=O)Nc1cccc(NC(=O)CSc2ncc(C(=O)Nc3ccc(F)cc3)c(=O)n2C)c1 ?
NR3A LBD binder: 18*; rCAG binder: 3; FAS-TE inh: 6; NadD inh: 5

Results for O=C(Nc1ccc(Oc2cccnc2)cc1)C1CCN(Cc2cc(Cl)ccc2O)CC1 ?
NR3A LBD binder: 88*; rCAG binder: -2; FAS-TE inh: -2; NadD inh: -6

Results for COc1cccc(/C=N/NC(=O)c2ccc([N+](=O)[O-])cc2Cl)c1O ?
NR3A LBD binder: -1; rCAG binder: 8; FAS-TE inh: 21; NadD inh: 1

What do the screens show for `COC(=O)[C@]12C[C@H](CC(=O)N3CCC(c4ccccc4)CC3)C(=O)N(Cc3ccccc3)C1=C[C@H](C(C)(C)C)O[C@@H]2C`?
rCAG binder: 11

Results for CC(C)C[C@H](NC(=O)c1ccc(Cl)c(Cl)c1)C(=O)N1CCC[C@H]1C(=O)NCc1ccccc1 ?
rCAG binder: 0

What do the screens show for `CCOC(=O)c1c(-c2ccccc2)csc1NC(=O)c1ccc(S(=O)(=O)N2CC(C)OC(C)C2)cc1` (stereo unspecified)?
NR3A LBD binder: -1; rCAG binder: 0; FAS-TE inh: 16; NadD inh: 4
